# PubChem BioAssay (NCI)
# The panel holds about 83,000 compounds, 20% with a hit somewhere; the sample as a whole holds those more often.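 Testing used 96-well plates and a 48-hour single-concentration exposure. Example: -40 means 40% of the starting cells died.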 Unmarked numbers belong to inactive results. Activity calls are given as the source filed them. How the source made its calls: active means growth percent below 10; inactive means the rest.
# Experiments:
# Assay in all cases: NCI-60 one-dose screen, 48 h (100 = growth as untreated, 0 = no growth, -100 = all killed)
# Conditions in all cases: 10 µM unless noted
# SK-MEL-2 melanoma = test system: SK-MEL-2 melanoma
# EKVX NSCLC = test system: EKVX NSCLC
# SN12C renal = test system: SN12C renal
# UO-31 renal = test system: UO-31 renal
# TK-10 renal = test system: TK-10 renal
# ACHN renal = test system: ACHN renal
# CAKI-1 renal = test system: CAKI-1 renal
# A498 renal = test system: A498 renal
# CCRF-CEM leukemia = test system: CCRF-CEM leukemia
# MOLT-4 leukemia = test system: MOLT-4 leukemia
# SR leukemia = test system: SR leukemia
# RPMI-8226 leukemia = test system: RPMI-8226 leukemia
# OVCAR-5 ovarian = test system: OVCAR-5 ovarian
# OVCAR-4 ovarian = test system: OVCAR-4 ovarian
# SK-OV-3 ovarian = test system: SK-OV-3 ovarian
# IGROV1 ovarian = test system: IGROV1 ovarian
# OVCAR-3 ovarian = test system: OVCAR-3 ovarian
# NCI/ADR-RES ovarian = test system: NCI/ADR-RES ovarian
# OVCAR-8 ovarian = test system: OVCAR-8 ovarian
# HS 578T breast = test system: HS 578T breast
SMILES,growth (SK-MEL-2 melanoma),growth (EKVX NSCLC),growth (SN12C renal),growth (UO-31 renal),growth (TK-10 renal),growth (ACHN renal),growth (CAKI-1 renal),growth (A498 renal),growth (CCRF-CEM leukemia),growth (MOLT-4 leukemia),growth (SR leukemia),growth (RPMI-8226 leukemia),growth (OVCAR-5 ovarian),growth (OVCAR-4 ovarian),growth (SK-OV-3 ovarian),growth (IGROV1 ovarian),growth (OVCAR-3 ovarian),growth (NCI/ADR-RES ovarian),growth (OVCAR-8 ovarian),growth (HS 578T breast)
CC1=C(C(=O)OC(C)C)C(c2cccc(O)c2)NC(=S)N1 (configuration not stated),111%,99.6%,102%,92%,104%,98.1%,89.9%,125%,98.6%,96.1%,90.7%,88.9%,104%,98%,97.9%,110%,120%,105%,–,–
COc1cc2c(c(OC)c1OC)C(=O)CC(c1cccc(NC(=O)c3cc([N+](=O)[O-])ccc3Cl)c1)O2 (configuration not stated),15%,52.3%,24%,29.9%,65.8%,6.5% (active),20.8%,131%,22.8%,14.4%,–,30.3%,67.2%,57.2%,57.1%,12.5%,16%,15%,-11.6% (active),15.1%
Cn1cc(-c2cc3nc(-c4cn(C)c5ncccc45)cc(N)n3n2)c2ccccc21,15.2%,43.7%,-38.2% (active),8.84% (active),80.3%,-73.3% (active),-23.2% (active),-2.42% (active),0.438% (active),-21.3% (active),–,-19.1% (active),48.9%,3.01% (active),42.8%,0.888% (active),6.85% (active),31.2%,10.2%,-13% (active)
C=C1CC[C@@H]2[C@]3(C)COC(c4cn(-c5ccccc5)nc4-c4cccc([N+](=O)[O-])c4)O[C@@H]3CC[C@@]2(C)[C@@H]1C/C=C1/C(=O)OC[C@H]1O (some centres not stated),-45.2% (active),-0.625% (active),3.71% (active),12.2%,36.9%,-74.5% (active),38.7%,105%,-1.81% (active),-3.81% (active),-16.7% (active),-42.4% (active),–,14%,93%,-25% (active),15.1%,-42.6% (active),–,–
COc1ccc2c(c1)c(-c1cc3nc(-c4cn(C)c5ncccc45)cc(N)n3n1)cn2C,-71.9% (active),-22.8% (active),-60.2% (active),-62.1% (active),-27.8% (active),-100% (active),-35.9% (active),16.6%,-22% (active),-42.5% (active),-19.3% (active),-20.6% (active),-7.9% (active),-5.11% (active),-57% (active),-58.1% (active),-12.4% (active),9.49% (active),–,-26.8% (active)
COc1cc2nc(SCc3ccccc3)n(-c3ccc(Cl)cc3)c(=O)c2cc1OC,28.3%,-13.1% (active),-11.3% (active),-38.8% (active),-38.8% (active),-66.4% (active),-75.5% (active),7.03% (active),18.5%,43.1%,5.33% (active),34%,–,-55.6% (active),-19.1% (active),4.02% (active),-42.6% (active),-30.4% (active),–,-9.89% (active)
Cc1cc2c(cc1Cl)C(=O)/C(=C/c1ccccc1)O2,41%,-7.97% (active),-68.8% (active),-80.4% (active),56%,-83.1% (active),-81.1% (active),115%,4.91% (active),0.549% (active),–,26%,75%,9.29% (active),71.4%,-48.2% (active),26.8%,-19.8% (active),-24.7% (active),21%
O=c1oc2ccccc2cc1-c1csc(N=Nc2c(O)[nH]c3ccc(Cl)cc23)n1,112%,100%,97.9%,97.7%,109%,110%,106%,98.6%,103%,109%,–,117%,116%,99.5%,94.1%,120%,102%,103%,110%,99.2%
COc1ccc2c(c1)c(-c1cc(N)n3nc(-c4cn(C)c5ccccc45)cc3n1)cn2C,-92.4% (active),-63.1% (active),-59.6% (active),-88.3% (active),-79% (active),-98.7% (active),-77.4% (active),-20.3% (active),-24.3% (active),0.804% (active),6.15% (active),-14.5% (active),-38.8% (active),-64.2% (active),-79.5% (active),-40.3% (active),-67.4% (active),-17.1% (active),–,-20.7% (active)
Cc1c(C(=O)NNC(=O)c2ccc(Cl)cc2)nnn1-c1ccc(Cl)cc1,106%,91.5%,94.7%,74.1%,96.1%,103%,87.2%,105%,88.4%,85.4%,84.4%,95.7%,93.6%,92.4%,82.3%,106%,114%,91.3%,–,–
COc1cccc(COc2ccc(NC(=O)Nc3ccc(Cl)c(C(F)(F)F)c3)cc2)c1,51.5%,35.2%,33%,7.91% (active),45.1%,11.2%,24.2%,35.3%,34.1%,28.1%,–,13.5%,69.8%,45.2%,35.6%,25.8%,27.6%,47.1%,31.9%,26.7%
O=C(Cn1c(/C=C/c2ccccc2)nc2ccccc2c1=O)Nc1ccccc1,94.7%,124%,31%,24.7%,75.6%,1.89% (active),8.48% (active),-29.9% (active),71.4%,73%,–,90.2%,96.1%,-0.268% (active),61.4%,107%,78.3%,57.9%,44.4%,82.5%
CCOC(=O)c1ccc(Nc2nc(NN)nc(-c3ccc(OC)cc3)c2C#N)cc1,114%,118%,114%,93.8%,120%,113%,105%,118%,-5.35% (active),36.1%,–,92%,104%,104%,119%,108%,107%,113%,116%,104%
CN(C)c1nc(NCCNS(=O)(=O)c2ccc(C(=O)/C=C/c3ccc(C(F)(F)F)cc3)cc2)nc(Nc2ccc(F)cc2)n1,-7.74% (active),13.6%,-99.1% (active),25.5%,26.2%,1.99% (active),4.56% (active),49.6%,10.1%,0.0408% (active),–,0.159% (active),-68.9% (active),11.6%,66%,-40.6% (active),-86.7% (active),-54.3% (active),-62.1% (active),52.1%
CC(=O)Oc1ccccc1C(=O)[Se]C(=NC1CCCCC1)NC1CCCCC1,-74.5% (active),-97.6% (active),-99.3% (active),-100% (active),-98.8% (active),-73.8% (active),-97.7% (active),-5.3% (active),4.94% (active),-22.2% (active),-15.7% (active),4.77% (active),-89.6% (active),-85.9% (active),-99.1% (active),-94% (active),-71.6% (active),-63.3% (active),–,–
COc1ccc(C2CC(c3ccc(S(=O)(=O)NCCNc4nc(Nc5ccc(F)cc5)nc(N(C)C)n4)cc3)=Nc3c(N)nc(N)nc3N2)cc1 (configuration not stated),107%,87.9%,81.1%,86.2%,107%,92.7%,88.1%,93.6%,36.2%,20.6%,8.79% (active),24%,98.8%,83.7%,108%,95.7%,95.4%,99.9%,–,70.6%
S=c1c2ccccc2nc2n1CCc1c-2[nH]c2ccccc12,72.9%,50.6%,60.9%,56.8%,69%,42.4%,36.6%,112%,96.2%,74.1%,–,89.5%,86.8%,50.3%,42.2%,48.2%,67.2%,49.6%,28.6%,8.23% (active)
